Compound activity from PubChem.
Compounds with a hit are over-represented: about 0.55% of the library has one in this group of screens.
TSHR antag: human thyrotropin receptor antagonism | activity change, negative = inhibition, % at 11.5 µM | TSHR-expressing cells, TSH-stimulated cAMP HTRF, 2 h; stronger effect = lower value | 330,000 compounds, 0.2% hits;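 active means activity change below a set negative limit, meaning inhibition stronger than a set level, cut at about -70% in these data; inconclusive means activity change between two set negative limits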; further: on the % scale 0 is the no-effect control and ±100 the full control effect
Target sequence (P16473 whole entry, looked up): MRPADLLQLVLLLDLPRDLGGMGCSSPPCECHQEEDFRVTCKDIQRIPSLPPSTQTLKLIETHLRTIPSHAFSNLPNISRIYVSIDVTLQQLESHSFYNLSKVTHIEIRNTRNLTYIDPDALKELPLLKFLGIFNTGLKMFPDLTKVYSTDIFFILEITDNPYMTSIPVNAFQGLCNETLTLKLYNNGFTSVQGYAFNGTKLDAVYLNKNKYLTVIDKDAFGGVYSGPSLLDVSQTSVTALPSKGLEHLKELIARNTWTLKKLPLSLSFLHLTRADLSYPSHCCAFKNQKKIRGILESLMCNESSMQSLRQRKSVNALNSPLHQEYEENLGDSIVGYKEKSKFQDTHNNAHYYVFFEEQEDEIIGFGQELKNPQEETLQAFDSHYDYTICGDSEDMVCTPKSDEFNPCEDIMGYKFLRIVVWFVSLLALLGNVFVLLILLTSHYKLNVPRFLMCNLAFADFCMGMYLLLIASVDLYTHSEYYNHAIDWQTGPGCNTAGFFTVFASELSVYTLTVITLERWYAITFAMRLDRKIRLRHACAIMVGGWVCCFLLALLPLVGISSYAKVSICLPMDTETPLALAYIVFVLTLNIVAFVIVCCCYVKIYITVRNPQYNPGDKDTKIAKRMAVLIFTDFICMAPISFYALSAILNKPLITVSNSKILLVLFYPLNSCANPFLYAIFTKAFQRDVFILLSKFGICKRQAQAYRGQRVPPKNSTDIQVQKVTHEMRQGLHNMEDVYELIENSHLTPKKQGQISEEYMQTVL
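Inhibition of cAMP made by TSHR-expressing cells under TSH stimulation (4nM final, EC80; 2 h, 37 deg C) is quantified with a one-step lysis HTRF kit, anti-cAMP cryptate versus cAMP-d2.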
GRP78 ERSR act: inducers of ER stress response in human glioma cells. U87-MG GRP78 promoter luciferase reporter, 16 h. Potency, µM, without a hit: top-dose activation, hits mostly activators. 420,000 compounds, 0.02% hits; further: potency means the concentration at half of the fitted maximal effect; series mostly up to about 76 µM; % of control where 0% means no effect; nearly all actives have a fitted effect of over 35% in size
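ERSR induction read as luciferase luminescence (Bright-Glo, 10 min at room temperature) in stably transfected human U87-MG glioma cells exposed to compounds for 16 h, using GRP78 as sensor.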
Akt phos inh: inhibitors of Akt phosphorylation; Neuro2A IGF-stimulated pAkt S473 HTRF, 20 min; stronger effect = lower value; activity change, % for hits at 50 µM; 360,000 compounds, 0.32% hits; AID 651550; in the data active means activity change below about -80%; inconclusive means mostly about -51% to -80%; further: on the % scale 0 is the no-effect control and ±100 the full control effect
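Neuro2A cells (4,500/well, DMEM with 0.5% FBS) were treated with compound at a single 50 µM final concentration, stimulated with 6 nM IGF for 20 min at 37 °C, and lysed. Phospho-Akt Ser473 was read by HTRF as 665/615 ratio ×10^4.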
TCR activator: activates T cell receptor signaling | 330,000 tested, under 10 active | primary human leukocytes, anti-CD3, IL-2 HTRF, 48 h | Potency, µM (doses to about 9.22 µM), for inactives: top-dose activation of IL-2 secretion, usual class: activators | AID 504894; further: % of control where 0% means no effect
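1) Mix primary human leukocytes, a-CD3 beads and compound. 2) Incubate 48 hr. 3) Add HTRF IL-2 reagents (a-IL-2-K, a-IL-2-d2).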
LDHA inh: LDHA (human) enzyme inhibition. P00338. purified LDHA, NADH/diaphorase-resazurin fluorescence; stronger effect = lower value. activity change, % (values are at about 110 or 230 µM). 480,000 compounds, 0.15% hits; in the data active means activity change below about -30%; inconclusive means mostly about -25% to -30%;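 further: plate controls were DMSO wells for no effect and wells without enzyme for full effect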
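Human LDH5 (2 nM) was incubated with 0.06 mM NADH and 0.2 mM pyruvate for 5 min at room temperature in Tris pH 7.4. Remaining NADH was coupled through diaphorase/resazurin, and resorufin fluorescence was read at 0 and 20 min.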
RGS4 inhibitor: inhibitors of human regulator of G protein signaling 4. P49798. 390,000 compounds, 0.039% hits. Potency, µM (doses to about 114 µM), for the others: at the top dose activity change, negative = inhibition, most hits filed as inhibitors. Transcreener GDP fluorescence polarization, RGS4-accelerated GTP hydrolysis; further: potency means the concentration at half of the fitted maximal effect; on the % scale 0 is the no-effect control and ±100 the full control effect; nearly all actives have a fitted effect of over 75% in size
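MLSMR compounds (23 nl, pin-transferred) preincubated 10 min at room temperature with a 500nM (2x) first reagent, then RGS4 at 900nM (2x) plus Transcreener GDP mix added; fluorescence polarization (620/688 nm) read before and after 90 min at 30 °C.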
Starred values were filed as active, the others as inactive; i = inactive; ? = inconclusive; · = no result given; ! = not active in a repeat; [ ] = another dose, or the depositor's remark. Unless noted, the call rests on the fitted dose curve; in most records, active means well fitted curve in the direction sought with a large enough effect; inconclusive means small, poorly fitted or top-dose-only effect, or another doubt; inactive means no such curve, though single readings can be large; an effect the other way counts as inactive or inconclusive.

SMILES	TSHR antag	GRP78 ERSR act	Akt phos inh	TCR activator	LDHA inh	RGS4 inhibitor
NC(=O)c1cc2ccccc2o/c1=N/NC(=O)c1cccc(Cl)c1	-78.5*	-3.6%	i	-4.9%	-3.0	0.1%
CCOc1c(OC(C)=O)ccc(/C=C/c2ccc3cccc(OC(C)=O)c3n2)c1[N+](=O)[O-]	-5.5	8.9%	i	1.9%	-4.5	17.1%
O=C(Nc1cccc(Cl)c1)Nc1nnc([C@H]2C[C@H](O)[C@@H](CO)O2)s1	·	2.0%	i	·	-30.4*	·
CCCOc1ccc(CNc2ccc(Oc3ccccc3)cc2)cc1	·	·	·	·	-1.2	·
CCC1CN(C(=O)NCc2ccccc2)c2cc(Cl)ccc2O1 (stereo not given)	-7.2	-0.9%	i	-5.8%	-0.3	-0.6%
Fc1cccc(Cl)c1C1NC(=S)NC2=C1CCc1ccccc12 (stereo not given)	·	·	·	·	1.0	·
CN(CC(=O)Nc1ccccc1Cl)CC(=O)N(CCC#N)c1ccccc1	·	·	·	·	1.2	·
CCOc1ccc2[nH]cc(S(=O)(=O)c3ccc(C)cc3)c(=O)c2c1	-5.7	-2.5%	i	4.3%	-2.9	-2.1%
CC1CCCCN1S(=O)(=O)c1ccc2nc(N3CCCCCC3)ccc2c1 (stereo not given)	·	·	·	·	5.2	·
Cc1nc2cc(NC(C)c3nc(C(C)C)no3)ccc2o1 (stereo not given)	·	·	·	·	78.0	·
CCOc1ccccc1N(CC(=O)Nc1ccc(S(=O)(=O)N2CCOCC2)cc1)S(=O)(=O)c1ccccc1	43.0	-1.5%	-127.3%*	4.3%	-12.6	9.0%
COc1ccc(S(=O)(=O)Nc2cc(OC(F)F)c(OC)cc2C(=O)O)cc1Br	·	·	·	·	-0.5	·
Cc1[nH]c2ccccc2c1C(c1ccc(Br)o1)c1c(C)[nH]c2ccccc12	·	·	·	·	17.9	·
Cc1cc(C)c(C#N)c(SCCS(=O)(=O)Cc2ccc(Cl)cc2)n1	-5.9	-4.8%	-90.6%*	-6.4%	-6.6	-4.9%
Nn1c(SCC(=O)NC2CCCc3ccccc32)nnc1-c1cccs1 (stereo not given)	5.9	-1.8%	-103.4%*	10.4%	2.0	-12.2%
Cc1ccc(C)c(N2N=C(C(=O)Nc3ccc(S(=O)(=O)N4CCCCC4)cc3)CCC2=O)c1	·	·	·	·	-10.9	·
Cc1ccc(CNC(=O)c2ccc(N3CCOCC3)c(NC(=O)Nc3cc(F)ccc3F)c2)cc1	·	·	·	·	10.2	·
O=c1[nH]c(CN2CCN(c3ccccc3O)CC2)nc2ccccc12	11.6	12.9%	-110.2%*	-21.8%	8.0	14.4%
O=[N+]([O-])c1ccc(O)c(/C=N/Nc2nn[nH]n2)c1	-7.3	-3.3%	i	-10.2%	-46.0*	18.0%
CCCCn1c(C(C)NC(=O)c2cccs2)nc2ccccc21 (stereo not given)	-1.5	-3.2%	-102.8%*	-1.9%	-0.8	-28.5%
O=C(Cc1ccc2ccccc2c1)Nc1cnc2ccccc2c1	·	·	·	·	12.0	·
COc1ccc2[nH]c(=O)c(COC(=O)c3ccco3)cc2c1	-4.3	-1.2%	-113.8%*	-1.9%	-4.8	-3.5%
Oc1ccccc1/C=N/Nc1nn[nH]n1	3.2	-1.7%	i	3.6%	-4.1	-22.2%
O=c1c2ccccc2sn1-c1ccccc1	-17.0	-15.4%	-106.7%*	0.3%	?	?
CNc1cc(CS(=O)c2ccccc2)nc(-c2ccccc2)n1 (stereo not given)	-0.2	-2.1%	-123.4%*	0.8%	-7.3	-11.7%
SMILES	TSHR antag	GRP78 ERSR act	Akt phos inh	TCR activator	LDHA inh	RGS4 inhibitor
Cn1c(C(=O)N(Cc2ccccc2)Cc2ccccc2)cc2c(=O)n3ccccc3nc21	·	·	·	·	-15.0	·
O=C(CSc1cccc2cccnc12)N/N=C/c1ccc(O)cc1	-77.5*	5.2%	i	-4.3%	-3.9	-21.4%
CCc1ccc(C(C)NC(=O)/C(C#N)=C\c2cn[nH]c2-c2ccccc2)cc1 (stereo not given)	·	-1.8%	-83.3%*	·	0.8	-3.0%
CCOC(=O)N1CCC(N2CCN(S(=O)(=O)c3ccc(C)cc3)CC2)CC1	-7.4	-6.9%	i	-0.5%	-22.4	24.2%
CSCCC(NC(=O)OC(C)(C)C)C(=O)Oc1ccc2c(=O)c(-c3ccc4c(c3)OCCO4)coc2c1 (stereo not given)	-9.8	-10.5%	-84.7%*	2.7%	-4.2	-0.5%
N#CCCn1cc(C=C(C#N)C#N)c(-c2ccc(Cl)cc2)n1	-17.9	-4.1%	i	-20.6%	-4.6	-21.6%
CC1CCCCN1Cc1cc(=O)oc2cc(-c3ccccc3)c(O)cc12 (stereo not given)	·	·	·	·	18.9	·
O=C(CSc1nc(-c2ccco2)nc2ccccc12)NCCc1ccccc1	·	·	·	·	-0.5	·
Cc1c2c(cc3c4c(c(=O)oc13)CCCC4)C(O)CC(C)(C)O2 (stereo not given)	·	·	·	·	8.6	·
Nc1c(C(=O)Nc2ccc(Cl)c(Cl)c2)sc2nc(-c3cccnc3)ccc12	5.7	·	·	2.0%[46.1 µM]	·	·
COc1ccc(-c2oc(=O)oc2-c2ccc(OC)c(OC)c2)cc1OC	·	·	·	·	-4.7	·
Cc1ccc(S(=O)(=O)Nc2ccc(N=Nc3ccc(O)cc3)cc2)cc1	-74.9*	-1.5%	i	-1.1%[46.1 µM]	-7.9	-11.1%
O=C1C=CC(=O)N1CCCCCCN1C(=O)C=CC1=O	-98.6*	-13.7%	i	0.6%[46.1 µM]	-9.2	-140.1%
Nc1c(C(=O)Nc2cc(Cl)cc(Cl)c2)sc2nc(-c3ccncc3)ccc12	·	·	·	·	-31.6*	·
COC(=O)CC[S+](=O)([O-])c1ccc(-n2cccc2/C=C2\NC(=O)N(CC(=O)Nc3ccc(C)cc3)C2=O)cc1	·	·	·	·	-7.2	·
C=CCn1c(-c2csc(-c3ccccc3)n2)n[nH]c1=S	·	3.2%	-106.2%*	-0.6%	-6.2	-50.5%
CCOc1ccccc1CN1CCC(O)CC1	5.7	-2.8%	·	2.2%	-19.9	11.2%
Cc1ccc(NC(=O)C2=C(c3ccccc3)NC(=S)NC2c2ccc(C(C)(C)C)cc2)cc1 (stereo not given)	·	·	·	·	-23.2	·
CN(C)S(=O)(=O)c1cccc(-n2sc3ccccc3c2=O)c1	-15.4	-8.8%	i	1.3%	-42.9*	-124.2%
Cc1cc2oc(=O)cc(CN3CCN(Cc4ccccc4)CC3)c2cc1Cl	14.9	-3.3%	-110.5%*	2.6%	-15.1	-1.7%[11.4 µM]
CSc1cccc(NC(=O)COc2coc(CN3CCSCC3)cc2=O)c1	·	·	·	·	-37.9*	·
O=C(Nc1ccc2c(c1)oc1ccccc12)c1ccc2c(c1)OCO2	-9.4	7.6%	i	-2.7%	-3.1	-2.4%
O=C(NCc1ccccc1)c1cc(S(=O)(=O)N2CCOCC2)ccc1F	0.0	0.0%	-114.2%*	-4.3%	-1.1	-15.7%
O=C(c1cnccn1)N1CCC2(CCCN(C(c3ccccc3)c3ccccc3)C2)CC1	·	44.7µM*	·	·	·	·
C=C(CS(=O)(=O)c1ccc(C)cc1)S(=O)(=O)c1ccc(C)cc1	·	·	·	·	-12.2	·
O=c1c2ccccc2nc2sc(Nc3ccccc3)nn12	·	·	·	·	-12.5	·
CCCC(=O)n1nc(NCc2ccc(OCC)cc2)nc1NCc1ccc(OCC)cc1	·	·	·	·	-4.6	·
